Source: the supplement of paper PMC9844399
Counter-ions that a name gives are not always drawn.

tested on: HeLa; assay: MALAT1 nuclear FISH intensity, robust Z-score vs DMSO; higher = more nuclear MALAT1 lncRNA, active = -3 or less; settings: 10 µM; 6 h
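Note: High-content confocal imaging of branched-DNA amplified FISH in 384-well plates, Hoechst-defined nuclei, score is well value minus plate DMSO median over DMSO robust SD, four wells per compound.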

| SMILES | MALAT1 nuclear FISH intensity |
| --- | --- |
| COc1ccc2cccc(CCNC(C)=O)c2c1 [Agomelatine] | -0.97 (inactive) |
| O=C1Nc2ccc(I)cc2/C1=C/c1cc(Br)c(O)c(Br)c1 | -1.06 (inactive) |
| C#C[C@]1(O)CC[C@H]2[C@@H]3CCc4cc(OC)ccc4[C@H]3CC[C@@]21C [Mestranol] | 0.00444 (inactive) |
| O=C(O)c1ccccc1 [Benzoic acid] | 0.84 (inactive) |
| N[C@H]1C(O)O[C@H](CO)[C@@H](O)[C@@H]1O (some centres undefined) [Glucosamine HCl] | -0.415 (inactive) |
| CC1(C)O[C@@H]2[C@@H](CO[C@@]3(COS(N)(=O)=O)OC(C)(C)O[C@@H]23)O1 [Topiramate] | 0.117 (inactive) |
| CCN(CCO)CCCC(C)Nc1ccnc2cc(Cl)ccc12 (centres undefined) [Hydroxychloroquine Sulfate] | -0.075 (inactive) |
| Cc1ccc(C)c(OCCCC(C)(C)C(=O)O)c1 [Gemfibrozil] | -0.282 (inactive) |
| Cc1cccc(Nc2ccncc2S(=O)(=O)NC(=O)NC(C)C)c1 [Torsemide] | 1.33 (inactive) |
| COc1ccc(-c2ccc3cc(C(=O)O)ccc3c2)cc1C12CC3CC(CC(C3)C1)C2 [Adapalene] | -0.946 (inactive) |
| CCOc1ccccc1OCCN[C@H](C)Cc1ccc(OC)c(S(N)(=O)=O)c1 | -1.94 (inactive) |
| CCC(=O)NCC[C@@H]1CCc2ccc3c(c21)CCO3 [Ramelteon] | -1.04 (inactive) |
| S=c1[nH]cnc2nc[nH]c12 [Mercaptopurine Hydrate] | -0.672 (inactive) |
| CC/C=C\C/C=C\C/C=C\C/C=C\C/C=C\C/C=C\CCC(=O)O [Docosahexaenoic acid(22:6 n-3)] | -0.455 (inactive) |
| O=C(c1ccccc1)c1ccc2n1CCC2C(=O)O (centres undefined) [Ketorolac Tromethamine] | -1.07 (inactive) |
| COc1ccc2cc3[n+](cc2c1OC)CCc1cc2c(cc1-3)OCO2 [Berberine chloride form] | -1.83 (inactive) |
| CC1(C2CCCC2)Cc2cc(OCC(=O)O)c(Cl)c(Cl)c2C1=O (centres undefined) | 0.801 (inactive) |
| CCN(CC)CCCC(C)Nc1ccnc2cc(Cl)ccc12 (centres undefined) [Chloroquine Diphosphate] | -0.205 (inactive) |
| COc1cccc2c1C(=O)c1c(O)c3c(c(O)c1C2=O)C[C@@](O)(C(=O)CO)C[C@@H]3O[C@H]1C[C@H](N)[C@@H](O)[C@H](C)O1 | -1.13 (inactive) |
| CN1C(CCl)Nc2cc(Cl)c(S(N)(=O)=O)cc2S1(=O)=O (centres undefined) [Methyclothiazide] | 0.344 (inactive) |

| SMILES | MALAT1 nuclear FISH intensity |
| --- | --- |
| COc1ccc(/C=C/c2cc(OC)cc(=O)o2)cc1 [Yangonin] | -1.1 (inactive) |
| CCc1cccc2c3c([nH]c12)C(CC)(CC(=O)O)OCC3 (centres undefined) [Etodolac] | -0.647 (inactive) |
| CCN(CC)CCCCN1c2ccccc2Oc2ccc(Cl)cc21 [Akt Inhibitor X] | 1.59 (inactive) |
| CNC(=O)c1ccccc1Oc1nc(Nc2cc(OC)c(OC)c(OC)c2)ncc1Br | -0.901 (inactive) |
| CCCNC(=O)NS(=O)(=O)c1ccc(Cl)cc1 [Chlorpropamide] | -0.224 (inactive) |
| CC(C)N1CCN(c2ccc(OCC3COC(Cn4cncn4)(c4ccc(Cl)cc4Cl)O3)cc2)CC1 (centres undefined) [Terconazole] | 0.721 (inactive) |
| CNC(C)C1CCC(N)C(OC2C(N)CC(N)C(OC3OCC(C)(O)C(NC)C3O)C2O)O1 (centres undefined) [Gentamycin Sulfate] | 0.205 (inactive) |
| NC(=O)N1c2ccccc2CC(=O)c2ccccc21 [Oxcarbazepine] | 0.499 (inactive) |
| Clc1cccc(Cl)c1NC1=NCCN1 | 0.0792 (inactive) |
| COc1ccc(CC2c3cc(OC)c(OC)cc3CC[N+]2(C)CCC(=O)OCCCCCOC(=O)CC[N+]2(C)CCc3cc(OC)c(OC)cc3C2Cc2ccc(OC)c(OC)c2)cc1OC (centres undefined) [Atracurium Besylate] | -0.402 (inactive) |
| CC(C)(O/N=C(\C(=O)N[C@@H]1C(=O)N2C(C(=O)[O-])=C(C[n+]3ccccc3)CS[C@H]12)c1csc(N)n1)C(=O)O [Ceftazidime] | -0.344 (inactive) |
| COc1cc2nc(N3CCN(C(=O)c4ccco4)CC3)nc(N)c2cc1OC [Prazosin hydrochloride] | -0.417 (inactive) |
| Nc1nc2c(ncn2COC(CO)CO)c(=O)[nH]1 [Ganciclovir] | -0.75 (inactive) |
| CCCCC1C(=O)N(c2ccccc2)N(c2ccccc2)C1=O [Phenylbutazone] | -1.49 (inactive) |
| CC(C(C)N1CC(=O)NC(=O)C1)N1CC(=O)NC(=O)C1 (centres undefined) | -1.32 (inactive) |
| NC(=O)c1cn(Cc2c(F)cccc2F)nn1 [Rufinamide] | -0.463 (inactive) |
| CO/N=C(\C(=O)N[C@@H]1C(=O)N2C(C(=O)O)=C(C[N+]3(C)CCCC3)CS[C@H]12)c1csc(N)n1 | 0.948 (inactive) |
| CC(C)n1cnc2c(NCc3ccccc3)nc(NCCO)nc21 [N9-Isopropylolomoucine] | -1.87 (inactive) |
| c1cnc2cc3c(cc2n1)[C@@H]1CNC[C@H]3C1 [Varenicline Tartrate] | 0.129 (inactive) |
